The list is not random: actives were taken first. Their share in the collection is about 5.9%.
PRMT1 inh: inhibitors of human PRMT1; recombinant PRMT1, activity-based probe fluorescence polarization; 1.3% of 370,000 active; inhibition, % at 2.79 µM;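 active = inhibition above about 21% made by adding two undisclosed values, limit read from the data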
LANA-H2A inh: blocks KSHV LANA binding to histone H2A/H2B; cell-free LANA-H2A/H2B peptide, fluorescence polarization; 0.6% of 320,000 active; AID 2629; Q9QR71; inhibition, % (test concentration not listed); in the data active = inhibition mostly above about 10%, no sharp cut-off; inactive = mostly below about 6.7%
ALR H2O2 inh: inhibitors of human sulfhydryl oxidase ALR | 3.8% of 290,000 active | purified ALR, DTT oxidation, H2O2 HRP-luminol luminescence | inhibition, % (test concentration not listed) | AID 485317;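 active = mean replicate inhibition above about 79%, with every replicate also reaching it, limit read from the data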
Rtt109 HAT inh: blocks Candida albicans Rtt109/Vps75 acetyltransferase activity | Q5AAJ8 | purified Rtt109/Vps75, ThioGlo CoA-SH fluorescence, 4 h | inhibition, % at 34.9 µM | 0.16% of 330,000 active;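 active = inhibition of at least 50% in every replicate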
Target sequence (Q5AAJ8 whole entry, looked up): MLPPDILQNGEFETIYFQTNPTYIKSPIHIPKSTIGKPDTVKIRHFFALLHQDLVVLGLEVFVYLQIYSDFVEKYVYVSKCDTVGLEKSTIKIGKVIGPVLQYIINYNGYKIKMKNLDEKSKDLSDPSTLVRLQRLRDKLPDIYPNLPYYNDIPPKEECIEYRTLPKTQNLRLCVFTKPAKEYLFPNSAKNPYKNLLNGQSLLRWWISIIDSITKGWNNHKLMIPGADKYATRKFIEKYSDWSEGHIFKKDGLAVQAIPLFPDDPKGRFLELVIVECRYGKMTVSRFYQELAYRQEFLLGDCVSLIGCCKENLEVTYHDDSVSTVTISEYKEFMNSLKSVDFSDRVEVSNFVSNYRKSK
ABHD5-PLIN5 inh: ABHD5-PLIN5 protein interaction inhibition; inhibition, % at 4 µM; 0.78% of 360,000 active; AID 602281; Split G. princeps luciferase complementation, luminescence, 4 h; Q00G26+Q8WTS1;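 active = inhibition above the mean inhibition across every tested compound plus 3 SD, cut at about 22% in these data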;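 note: 0% = DMSO only wells and the 100% control is not disclosed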
rCAG binder: molecules binding r(CAG) RNA repeats; r(CAG) RNA repeat, TO-PRO-1 dye displacement fluorescence; AID 651821; 1.3% of 370,000 active; inhibition, % at 3 µM;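 active = inhibition above the plate cutoff, the mean of all test compounds on that plate plus 3 SD, cut at about 35% in these data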;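 note: 0% = DMSO alone and 100% = 100 µM mitoxantrone as full dye displacement; higher means more dye released from RNA so lower well fluorescence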
* = called active by the depositor; i = inactive; . = not tested or not shown; ! = not confirmed by another sample.

SMILES	PRMT1 inh	LANA-H2A inh	ALR H2O2 inh	Rtt109 HAT inh	ABHD5-PLIN5 inh	rCAG binder
CN(C)c1ccc(CNc2ccc3c(c2)ncn3C)cc1	-2.9	-2.0	99.5*	.	.	-0.6
CC(C)CN(C(=O)CN1CCN(c2ccc(O)cc2)CC1)c1c(N)n(CC(C)C)c(=O)[nH]c1=O	18.2	0.8	99.5*	-2.0	6.1	5.4
COc1nc(Nc2ccc(O)cc2)nc(OC(C(F)(F)F)C(F)(F)F)n1	-1.6	0.2	99.0*	7.9	-1.4	-0.3
c1ccc(CN2CCC(=NNc3nc4ccccc4[nH]3)CC2)cc1	2.2	-1.7	99.1*	7.8	-4.2	1.2
CCN(CC)CCC(c1ccc(OC)cc1)c1c(O)cc(OC)cc1OC (stereo not given)	-1.4	0.2	.	1.1	7.1	3.2
CCOc1c(C)cc(-c2ncccc2O)cc1C	-1.5	1.5	91.9*!	-1.3	-6.3	2.5
Cc1c(CCC(=O)NCCC(=O)O)c(=O)oc2cc3occ(-c4ccccc4)c3cc12	1.9	-0.3	-0.9	-3.9	7.2	30.8
COc1ccccc1/C=N/Nc1cc(C)nc2ccc(C)cc12	0.1	0.1	99.1*	0.7	-3.5	-3.0
CN1CCC(N[C@@H](Cc2ccccc2)C(=O)NCCCc2ccccc2)(C(=O)NCCc2c[nH]c3ccccc23)CC1	0.0	.	.	.	.	.
Cc1ccc(NC(=O)CSc2ncc3ccccn23)cc1	2.3	5.9	99.2*	-28.8	-9.8	1.6
Cn1nc(CC(=O)Nc2cccnc2N2CCOCC2)c2ccccc2c1=O	.	38.5*	-70.8	.	.	.
Cc1ccccc1C(=O)NC1CCCCN(C(C)C)C1=O (stereo not given)	3.4	.	.	.	.	1.5
COc1ccc(C2c3[nH]c4ccccc4c3C[C@H]3C(=O)N(c4ccccc4C(=O)N4CCC(C(=O)O)CC4)C(=O)N23)cc1 (stereo not given in full)	-1.6	-2.7	10.1	5.3	-4.1	29.0
Cc1cccc(C)c1-n1nnnc1C1(C)CCC(=O)N1c1ccc(N2CCOCC2)cc1 (stereo not given)	2.6	.	.	.	2.9	-0.2
Cc1cc(C)c(C#N)c(SCC(O)COc2ccc(Br)cc2)n1 (stereo not given)	-1.2	5.8	-2.6	5.0	-7.1	-2.5
COC(=O)C1=C(C)N(Cc2cccc(C(F)(F)F)c2)C(=NCc2ccc3c(c2)OCO3)NC1c1cccc(Cl)c1 (stereo not given)	2.5	.	.	.	.	5.9
COc1ccccc1C1c2c(ncn(-c3ccccc3)c2=N)Oc2ccc3ccccc3c21 (stereo not given)	-4.2	.	.	.	.	.
COc1cc2[nH]cc(C(=O)NCCc3ccccc3)c(=O)c2cc1OC	4.6	-0.6	-2.0	-0.4	4.2	-2.0
Cc1nc(C#N)c(N/N=C/c2cccc(Cl)c2)o1	1.6	-6.1	96.6*	1.1	-0.6	5.5
O=C(OCC(=O)N1N=C(c2ccc(Cl)cc2)CC1c1ccco1)c1ccccc1O (stereo not given)	-0.6	3.2	-15.0	0.7	2.4	0.1
Cn1c(-c2ccc(F)cc2)cnc1NCc1ccc(F)cc1	1.0	5.7	91.3*	4.7	2.8	-3.1
CC1(C)N=C(SCC(=O)Nc2ccc(Cl)cc2)C(c2ccccc2)=N1	7.5	0.8	.	7.9	-12.8	-6.4
CCOc1ccc(C2CC(c3ccccc3C)n3nc(N)nc3N2)cc1 (stereo not given)	2.0	32.5*	1.8	2.4	4.7	0.8
COc1cc(C(C[N+](=O)[O-])c2c(C)[nH]c3ccccc23)ccc1O (stereo not given)	6.4	-5.4	98.8*	4.9	1.6	14.5
CCOC(=O)C1=C(C)NC(=O)NC1c1ccc(N(CC)CC)cc1 (stereo not given)	-5.2	-1.4	98.2*	-4.5	-6.0	1.3
SMILES	PRMT1 inh	LANA-H2A inh	ALR H2O2 inh	Rtt109 HAT inh	ABHD5-PLIN5 inh	rCAG binder
CC(=O)C1=C(C)NC(SCC(=O)c2ccc(F)cc2)=C(C#N)C1CC(C)C (stereo not given)	27.5*	-2.6	-0.1	37.0	-5.2	9.4
Cc1ccc(S(=O)(=O)c2c(N)n(CCN3CCOCC3)c3nc4ccccc4nc23)cc1C	-1.5	-0.9	-5.6	-68.3	-4.9	0.6
OCCNc1cc(-n2nc(-c3ccccc3)cc2-c2ccccc2)ncn1	1.3	0.6	96.5*	0.1	4.1	-4.6
COc1cc(/C=N/N=C2/C(=O)Nc3ccccc32)ccc1O	2.4	3.5	98.7*	1.3	-7.0	3.7
C=CCn1c(-c2ccccc2)c[nH]c1=S	11.3	-1.6	36.8	-0.8	-12.7	0.8
COC(=O)c1ccc(C)cc1	-1.9	.	.	-0.5	2.8	1.2
Cc1oc(-c2ccc(Cl)cc2)nc1CS(=O)CC(=O)NCCN1CCCCCC1 (stereo not given)	3.6	0.4	99.2*	-6.2	-1.6	1.7

Screening data as filed in PubChem BioAssay.
